This is an account of results in PubChem BioAssay (NCATS).

Records with an inconclusive call do not appear. Unmarked numbers belong to inactive results. The source made the active and inactive calls. Calls follow the shape of the dose curve; as a rule, active = well fitted curve in the direction sought with a large enough effect; inconclusive = small, poorly fitted or top-dose-only effect, or another doubt; inactive = no such curve, though single readings can be large; an effect the other way counts as inactive or inconclusive.

For assay [1], the target named is Cellular tumor antigen p53 (Homo sapiens) (UniProt P04637). The experiment in a line: Primary qHTS for small molecule compounds that upregulate eGFP-tagged delta133p53alpha (in N-terminal) cells. (AID 2060322). Also: nearly all actives have a fitted effect of over 75% in size. Also: potency is read from the fitted curve at half-maximal effect.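 As to activation: cells pre-induced with doxycycline then dosed without doxycycline; series mostly up to about 56 µM; 0% = DMSO vehicle and 100% = reference activator.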 The conditions noted are these: NCI-H358 eGFP-delta133p53alpha fluorescence, 24 h; activation: active compounds read high. In a few lines:
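NCI-H358 cells pre-induced 24 h with 10 ng/ml doxycycline for eGFP-delta133p53alpha, plated dox-free and exposed 24 h at 37C to titrated compounds. Fixed, Hoechst-stained; gated GFP peak intensity by laser scanning cytometry, normalized to DMSO (0%) and 57.5 uM 5-azacytidine (100%).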
(Quantitative high-throughput screening tests each substance at several concentrations.)

Assay [2] addresses Aldehyde dehydrogenase, mitochondrial (Homo sapiens) (UniProt P05091). Kind of assay: qHTS for Inhibitors of the Aldehyde Dehydrogenase Family (ALDH2) Primary screen (AID 2061308).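 Also: plate controls were vehicle for no effect and reference inhibitor for full effect; nearly all actives have a fitted effect of over 55% in size.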
For assay [3], the target named is Retinaldehyde dehydrogenase 3 (Homo sapiens) (UniProt P47895). The experiment in a line: qHTS for Inhibitors of the Aldehyde Dehydrogenase Family (ALDH1A3) Primary screen (AID 2061315). Also: potency is read from the fitted curve at half-maximal effect.

Sequence of Cellular tumor antigen p53 (Homo sapiens) (P04637 whole entry, looked up): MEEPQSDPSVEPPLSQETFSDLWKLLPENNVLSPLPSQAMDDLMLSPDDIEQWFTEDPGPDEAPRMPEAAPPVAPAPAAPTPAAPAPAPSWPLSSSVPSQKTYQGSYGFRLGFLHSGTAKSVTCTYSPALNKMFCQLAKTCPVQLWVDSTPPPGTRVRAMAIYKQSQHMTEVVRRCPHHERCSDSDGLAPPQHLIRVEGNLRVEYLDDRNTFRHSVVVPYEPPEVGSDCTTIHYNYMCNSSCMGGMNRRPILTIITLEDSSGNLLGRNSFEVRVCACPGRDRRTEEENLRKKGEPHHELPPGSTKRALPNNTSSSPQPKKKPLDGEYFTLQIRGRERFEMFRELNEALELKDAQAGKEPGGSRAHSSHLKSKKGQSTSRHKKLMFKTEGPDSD

On to `CC(=O)OC1C(O)C(C)(O)C(/C=C/C(=O)O)C2(C)CCCC(C)(C)C12` (centres undefined), for which the activation in assay [1] is -17.6%. In addition, the Potency entry in assay [2] and in assay [3] was “inactive” throughout.

For `C=C1C2(CCC(=O)OC2(C)C)CC(OC(=O)/C(C)=C/C)C2(C)C13OC14C(=O)OC(C)(C(=O)C12C(=O)OC4C)C3OC(C)=O` (centres undefined), the activation in assay [1] is -0.763%. For the same molecule, the Potency result in assay [2] and in assay [3] was “inactive” throughout.

On to `CC1(C)CCCC2(C)C1C(O)C=C(CO)C2(O)CO` (centres undefined), for which the activation in assay [1] was -13.7%. For the same molecule, the Potency entry in assay [2] and in assay [3] was “inactive” in each case.

On to `CC1(CO)CC2C(O)C(=O)C3(CO)CC3(C)C2C1` (centres undefined), for which the activation in assay [1] was -2.29%. For the same molecule, the Potency entry in assay [2] and in assay [3] was “inactive” in each case.

Take `OCC1OC(Oc2cc(O)cc(/C=C/c3ccc(O)cc3)c2)C(O)C(O)C1O` (centres undefined): in assay [1], the activation was -15.3%. Besides, in assay [2], the Potency entry is “inactive”. In addition, the Potency in assay [3] was 3.55 µM (active).

For `Cn1c(=O)n(-c2ccc(C(C)(C)C#N)cc2)c2c3cc(C#Cc4cccnc4)ccc3ncc21`, in assay [1], the activation is 26.8%. Moreover, the Potency entry in assay [2] and in assay [3] was “inactive” in each case.

Regarding `C/C=C(/C)C(=O)OC1C=C2C3C(C)C(C)C(OC(=O)C(C)C(C)O)CC3(C)CCC2(C)C2(C)CC(OC(C)=O)C3C(C)(C)C(O)C(=O)CC3(C)C12` (centres undefined), the activation in assay [1] was -17%. For the same molecule, the Potency result in assay [2] and in assay [3] was “inactive” each time.

As to `CC(=O)C1=C(O)C=C2Oc3c(C(C)=O)c(O)c(C)c(O)c3[C@]2(C)C1=O`, the activation in assay [1] was -2.68%. Besides, the Potency result in assay [2] and in assay [3] was “inactive” in each case.

On to `CC1(C)CC[C@]2(C(=O)O)CC[C@]3(C)C(=CCC4[C@@]5(C)C[C@@H](O)[C@H](O)C(CO)(CO)C5CC[C@]43C)C2[C@@H]1O` (some centres undefined), for which the activation in assay [1] is -9.16%. The Potency entry in assay [2] and in assay [3] was “inactive” in each case.

`COC(=O)C1=CO[C@@H](O[C@@H]2O[C@H](CO)[C@@H](O)[C@H](O)[C@H]2O)[C@@H]2[C@@](C)(O)[C@@H](O)C[C@]12O`: the activation in assay [1] was -2.29%. Further, the Potency entry in assay [2] and in assay [3] was “inactive” throughout.

On to `CC(=O)[C@H]1CC[C@H]2[C@@H]3CC=C4C[C@@H](OS(=O)(=O)O)CC[C@]4(C)[C@H]3CC[C@]12C`, for which the activation in assay [1] is -4.33%. The Potency entry in assay [2] and in assay [3] was “inactive” in each case.

As for `COC(=O)C1(C)c2[nH]c3ccccc3c2CCN1C(=O)CCl` (centres undefined), the Potency in assay [1] is 30.1 µM (active). In addition, the Potency result in assay [2] and in assay [3] was “inactive” in each case.

Take `C=C1C(=O)O[C@@H]2C/C(C)=C\C(=O)/C=C(\C)[C@@H](OC(=O)/C(C)=C\C)[C@H](O)[C@@H]12`: the Potency in assay [1] is 5.88 µM (active). Also, the Potency result in assay [2] and in assay [3] was “inactive” each time.

With `C=C1C(=O)OC2C=C(C)CC/C=C(\CO)CC(O)C12` (centres undefined), the activation in assay [1] is 9.92%. Further, the Potency result in assay [2] and in assay [3] was “inactive” throughout.

As to `CC1=C(C(=O)O)/C(=C/CO[C@@H]2O[C@H](COC(=O)/C=C/c3ccc(O)cc3)[C@@H](O)[C@H](O)[C@H]2O)C(O)C1` (some centres undefined), in assay [1], the activation was -17.6%. Also, the Potency result in assay [2] and in assay [3] was “inactive” in each case.

Take `CC1CCC23COC(=O)C2=CC(O)CC3C1(C)CCC1=CC(=O)OC1O` (centres undefined): the activation in assay [1] is 0.763%. Besides, the Potency result in assay [2] and in assay [3] was “inactive” throughout.

With `CN(C)CCCn1cc(C2=C(c3c[nH]c4ccccc34)C(=O)NC2=O)c2ccccc21`, in assay [1], the Potency was 30.1 µM (active). Further, the Potency entry in assay [2] and in assay [3] was “inactive” in each case.

Consider `C[C@@H]1O[C@@H](O[C@H]2[C@H](O[C@H]3[C@H](O[C@H]4CC[C@@]5(C)C(CC[C@]6(C)C5CC=C5[C@@H]7CC(C)(C)C[C@@H](O)[C@]7(C)CC[C@]56C)[C@@]4(C)CO)O[C@H](C(=O)O)[C@@H](O)[C@@H]3O)O[C@H](C(=O)O)[C@H](O)[C@@H]2O)[C@H](O)[C@H](O)[C@H]1O` (some centres undefined), for which, in assay [1], the activation is 6.87%. Also, the Potency result in assay [2] and in assay [3] was “inactive” in each case.

`Cc1cc(O)cc2c1O[C@](C)(CCC[C@H](C)CCC[C@H](C)CCCC(C)C)CC2`: the activation in assay [1] was -16.4%. The Potency result in assay [2] and in assay [3] was “inactive” each time.

For `C=CC(C)(O)CC/C=C(\C)COC1O[C@H](CO)[C@@H](O)[C@H](O)[C@H]1O` (some centres undefined), in assay [1], the activation was -14.5%. Besides, the Potency entry in assay [2] and in assay [3] was “inactive” throughout.

Turning to `C=C(C)C(=O)O[C@H]1C[C@@](C)(OC(C)=O)[C@@]2(O)CC[C@@](C)(O)[C@H](OC(C)=O)[C@@]23OC(=O)C(COC)=C13`, the activation in assay [1] was -9.16%. For the same molecule, the Potency entry in assay [2] and in assay [3] was “inactive” throughout.

For the molecule `COc1ccc(CCC(=O)O)c(O[C@@H]2O[C@H](CO)[C@@H](O)[C@H](O)[C@H]2O)c1`, the activation in assay [1] is -13.7%. Further, the Potency entry in assay [2] and in assay [3] was “inactive” in each case.

In the case of `C[C@@H]1O[C@@H](O[C@H]2[C@@H](OC(=O)[C@]34CCC(C)(C)CC3C3=CCC5[C@@]6(C)C[C@H](O)[C@H](O[C@@H]7O[C@H](C(=O)O)[C@@H](O)[C@H](O)[C@H]7O)[C@@](C)(C(=O)O)C6CC[C@@]5(C)[C@]3(C)CC4)OC[C@H](O)[C@@H]2O)[C@H](O)[C@H](O)[C@H]1O[C@@H]1OC[C@@H](O)[C@H](O)[C@H]1O` (some centres undefined), the activation in assay [1] is -8.93%. Also, the Potency result in assay [2] and in assay [3] was “inactive” throughout.
